Assay outcomes (PubChem)
HCV inh: inhibitors of hepatitis C virus infection. Huh7.5.1 HCVcc-Cre infection, luciferase reporter, 44 h. Potency, µM (doses to about 41.8 µM), most hits filed as inhibitors. hit rate 3.4% among 340,000. AID 651820
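Compounds are dispensed onto cells plated 4 h earlier at 1,000 per well, with HCVcc-Cre virus (about 0.5 moi) added next. Following 44 h of culture, luminescent signal is measured for 15 sec after 15 min with substrate at room temperature.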
Pf growth 48h: inhibits P. falciparum growth in the first generation, 48 h. P. falciparum luciferase growth in erythrocytes, 48 h. Potency, µM (doses to about 28.7 µM), most hits filed as inhibitors. hit rate 5.9% among 310,000. AID 504832
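Cell-based growth assay: transgenic P. falciparum expressing firefly luciferase, cultured in red cells within RPMI 1640 containing 0.5% w/v Albumax, 24 mM bicarbonate and gentamycin. A drop in luciferase activity indicates inhibition.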
Sm TGR inh: S. mansoni TGR enzyme inhibition; purified TGR, DTNB reduction, TNB absorbance 405 nm; hit rate 3% among 360,000; Potency, µM (titrated, usually from 114 µM), actives largely listed as inhibitors; AID 485364; Q962Y6; note: nearly all actives have a fitted effect of over 60% in size
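TGR 20 nM + NADPH 100 uM (dispensed conc.), cpd preinc 15 min RT; start with NADPH (500 uM addition) then DTNB (15 mM addition). Kinetic TNB absorbance, 405 nm filter. Four-parameter Hill fit across titration.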
SARS PLP yeast: SARS-CoV PLP inhibition in yeast. S. cerevisiae expressing SARS-CoV PLpro, growth rescue. Potency, µM (top dose mostly 32.9 µM), actives largely listed as activators. hit rate 0.19% among 330,000. AID 485353; calls by dose curve; note: nearly all actives have a fitted effect of over 55% in size
Pf growth 96h: P. falciparum growth inhibition at 96 hour, primary screen for plastid delayed-death inhibitors; P. falciparum luciferase reporter growth, 96 h; Potency, µM (titrated, usually from 28.7 µM), most hits filed as inhibitors; hit rate 6.9% among 320,000; AID 504834
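Erythrocytes infected with luciferase-expressing P. falciparum were dispensed at 2% hematocrit and 0.05% parasitemia (final), then incubated with compounds 96 hours at 37 C in 5% CO2. Luminescence after detection reagent addition reported growth.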
HCMV antiviral: inhibitors of human cytomegalovirus | hit rate 4.5% among 410,000 | activity change, negative = inhibition, % at 57.5 µM | HFF cells, HCMV-luciferase reporter, 72 h; stronger effect = lower value; in the data active = activity change below about -60%; inconclusive = no clear call, values can overlap the other calls; inactive = above about -39%
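Cell-based, HFFs, 1000 cells/well, 16 h 37C; cpds in DMSO + HCMV-luc, MOI 1 PFU/cell; 72 h 37C; OneGlo luminescence after 5 min RT; norm. to buffer vs Salinomycin 10uM.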
A number is an active result; - = inactive; ? = inconclusive; . = not tested or not shown; ! = a repeat was not active; [ ] = another dose, or the depositor's remark. Only some compounds are listed: those with a hit (about 15% of all), similar ones and a draw of the others. Unless noted, calls come from the whole dose curve; as a rule, active = well fitted curve in the direction sought with a large enough effect; inconclusive = small, poorly fitted or top-dose-only effect, or another doubt; inactive = no such curve, though single readings can be large; an effect the other way counts as inactive or inconclusive.

SMILES	HCV inh	Pf growth 48h	Sm TGR inh	SARS PLP yeast	Pf growth 96h	HCMV antiviral
Cc1cc(Nc2ccc(Br)cc2)n2nc(C)nc2n1	-	2.3µM	-	-	?	-
O=[N+]([O-])c1ccccc1-c1cc(-c2ccccc2Br)no1	.	.	.	.	.	-
CCN(CC)c1ccc(/C=N/Nc2nc3ccccc3[nH]2)cc1	13µM	1.9µM	?	-	2.6µM	.
Cc1cccc(NC(=O)c2nc[nH]c2C(=O)N(C)CCO)c1	.	.	.	.	.	-
CC(=O)Nc1ccc(/C=N/Nc2nc3ccccc3[nH]2)cc1	?	1.9µM	-	?	?	-
CC(O)[C@@]1(O)CC[C@H]2[C@@H]3CC[C@H]4C[C@@H](O)CC[C@]4(C)C3=CC[C@@]21C (stereo not given in full)	-	?	-	-	-	-
CN1C(=O)/C(=C\c2ccc(N3CCCCCC3)cc2)C(=O)NC1=S	-	-	?	-	-	-
Cc1ccccc1-n1c(Cn2c(=O)sc3ccccc32)nnc1SCC(=O)NCC1CCCO1 (stereo not given)	-	.	-	-	?	-
Cc1ccc(NC(c2ccc(Cl)cc2)c2nnc(-c3cccc(F)c3)o2)cc1C (stereo not given)	.	.	-	.	.	-
OCCC1CN(Cc2ccon2)CCN1Cc1ccc(F)c(F)c1 (stereo not given)	-	-	-	-	-	-
O=C(NCc1cccs1)C(=O)c1cn(CC(=O)N2CCOCC2)c2ccccc12	-	-	-	-	-	-96
CCC(c1nnnn1CCOC)N(Cc1cc2cc(C)c(C)cc2[nH]c1=O)CC1CCCO1 (stereo not given)	-	.	-	-	14.7µM	-
CC(NCc1ccccc1O)c1ccccc1 (stereo not given)	-	?	-	-	-	-
C/C(=N\NC(=O)c1ccco1)c1ccc(NC(=O)c2ccccc2)cc1	-	-	-	-	13µM	-
CN1C(=O)/C(=C/c2coc3ccc(O)cc3c2=O)SC1=S	-	-	-	-	-	-
Cn1nc(-c2ccc(N3CCN(CCO)CC3)c([N+](=O)[O-])c2)c2ccccc2c1=O	-	-	-	-	-	-
COC(=O)C1=C(C(=O)OC)[C@@H]2N(Cc3ccccc3)c3ccccc3[C@@]23C[C@@H](C(=O)OC)N(C(=O)C2CCC2)C3=N1	-	.	.	.	.	.
O=C(O)CC(NC(=O)C1c2ccccc2Oc2ccccc21)c1ccc(Cl)cc1 (stereo not given)	-	-	-	-	-	-88.2
CCN1C(=O)C(=O)N(CC(=O)NC(C)CCc2ccccc2)C1=O (stereo not given)	-	-	-	-	-	-
CCCC[C@]12Cc3cc(OC)c(OC)cc3C(O1)c1c(cc(-c3ccccc3)oc1=O)O2	.	?	-[22.9 µM]	-[6.58 µM]	1.5µM	.
Cc1ccc(Cn2c(=N)c(C(=O)NC3CCCCC3)cc3c(=O)n4ccccc4nc32)cc1	-	4.1µM	-	-	2.9µM	-
Oc1ccc(C=NC2CCCCC2)c(O)c1	-	-	?	-	10µM	-
Cc1ccc(C)c(OCCC(=O)Nc2cccc(S(=O)(=O)N3CCCCC3)c2)c1	?	12µM	-	-	?	-
OC1COC(O)C(O)C1O (stereo not given)	-	-	-	.	-	-
O=[N+]([O-])c1ccc(/C=N/N=C/c2ccc([N+](=O)[O-])o2)o1	4.5µM	4.1µM	10µM	-	-	-100
SMILES	HCV inh	Pf growth 48h	Sm TGR inh	SARS PLP yeast	Pf growth 96h	HCMV antiviral
COc1ccc(NS(=O)(=O)c2cc(NC(=O)/C=C/c3cccs3)ccc2N2CCOCC2)cc1	?	?	-	-	7.4µM	-
O=C(CC1N=C2c3ccccc3N=C(SCc3cccc(F)c3)N2C1=O)NCc1ccc2c(c1)OCO2 (stereo not given)	.	.	-	.	.	-
Cc1cc(C)cc(Nc2ccc3nonc3c2[N+](=O)[O-])c1	?	.	.	.	.	-83
CCCCCN(C(=O)CCC(=O)OCC(=O)c1ccc(C(C)CC)cc1)c1c(N)n(CCCC)c(=O)[nH]c1=O (stereo not given)	?	10.4µM	-	-	?	.
Cc1ccc2cc(CN(CC3CCCO3)C(=O)NC3CCCCC3)c(=O)[nH]c2c1C (stereo not given)	-	-	-	-	-	?
CCOC(=O)N1CCN(C(=O)c2ccc3oc(CCCc4ccccc4)nc3c2)CC1	-	-	-	.	10.4µM	-
O=C(c1ccc2c(=O)n(-c3ccccc3)c(=O)[nH]c2c1)N1CCCCC1	-	-	-	-	-	-66
CCCCCN(C(=O)CCC(=O)OCC(=O)N(C)c1ccccc1)c1c(N)n(CCCC)c(=O)[nH]c1=O	-	-	-	-	-	-
COc1ccc(F)cc1S(=O)(=O)NCC(c1ccco1)S(=O)(=O)c1ccc(F)cc1 (stereo not given)	.	.	0.32µM	.	.	-
Cc1cc(Nc2ccccc2)nc(-c2ccccc2O)n1	0.63µM	-	-	-	.	-
O=C(Nc1ccc(F)c(Cl)c1)c1ccccc1	-	-	-	-	-	-
CC(C)(O)C#CC#CCN1CCOCC1	-	-	-	-	10µM	-
Cc1ccc2c(=O)cc(C(=O)Nc3sc4c(c3C(=O)NCC3CCCO3)CCCC4)oc2c1C (stereo not given)	.	.	-	.	.	-
O=C(CSc1nnc(-c2cnccn2)n1Cc1ccco1)Nc1ccc(Br)cc1	-	?	?	.	.	-
O=S(=O)(O)CCCS(=O)(=O)O	.	-	.	.	-	-
COc1ccccc1NC(=O)c1oc2ccccc2c1NC(=O)c1c(F)cccc1F	.	.	-	.	.	-
c1ccc(-c2nc3nonc3nc2-c2ccccc2)cc1	?	12µM	?	-	-	-78
COc1ccc(C=C2C=C(C(C)(C)C)C(=O)C(C(C)(C)C)=C2)cc1OC	?	?	4.5µM	-	-	-99
O=c1cc(CCl)nc(Cc2c(Cl)cccc2Cl)[nH]1	?	.	.	.	.	-92.8
COc1ccc(CNC(=O)CCS(=O)(=O)c2ccc(Br)cc2)cc1	-	-	-	-	4.65µM	-
CC(=O)N1c2ccc(S(=O)(=O)NCC3CCC(C(=O)Nc4cccc(F)c4)CC3)cc2CC1C (stereo not given)	.	.	-	.	.	-77
CCOC(=O)C1CCCN(C(=O)c2ccc3oc(Cc4ccccc4)nc3c2)C1 (stereo not given)	-	-	-	-	-	-
O=C(O)c1cc(-c2ccc(/C=N/Nc3ccc(Cl)cc3)o2)ccc1Cl	-	-	?	-	-	-
CCN(Cc1ccccc1)C(=O)CCNS(=O)(=O)c1ccc2c(c1)CC(C)N2C(C)=O (stereo not given)	?	-	-	-	?	-72!
CCCCNc1nc(-c2ccccc2)c(C(=O)OCC)cc1C#N	?	?	-	-	?	-
CCc1ccc(CN(C)C(=O)c2cc(COc3ccc(OC)cc3Cl)on2)nc1	-	-	-	-	-	-
Cc1ccc(NC(=O)N2CCCCCC2)cc1C	-	-	-	-	-	-
OCC1(CCOc2ccccc2)CCN(Cc2nc3ccc(F)cc3[nH]2)CC1	-	?	-	-	-	-61.8
